Bioassay records: PubChem, National Center for Advancing Translational Sciences (NCATS)
RORg inh – ROR gamma (mouse) transcription inhibition | 5.4% of 310,000 active | Potency, µM (highest dose often 53.6 µM), actives largely listed as inhibitors | Drosophila S2 Gal4-RORgamma UAS-luciferase reporter, 20 h | AID 2551; note: nearly all actives have a fitted effect of over 60% in size
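Drosophila Schneider cells stably carrying a metallothionein-driven Gal4 DBD–ROR gamma fusion and a UAS-Photinus luciferase reporter were exposed to compound for 1 hr, then induced with copper sulfate (700 uM final) for 20 hr at ambient temperature before luminescence reading.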
ELG1 DNA repair – ELG1-dependent DNA repair inhibition | 2.3% of 330,000 active | AID 504467 | Potency, µM (top dose mostly 46.1 µM), most hits filed as inhibitors | HEK293T ELG1-luciferase reporter, luminescence, 16 h; DNA damage induced by 5-fluorouridine; note: nearly all actives have a fitted effect of over 55% in size
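Quantitative HTS, concentration-response format. 2,000 cells/well co-treated with 5-fluorouridine and compound, 16 hr in 5% CO2 at 37 °C; ONE-Glo luminescence read after 30 min.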
Gal4-VP16 FLuc – Gal4-VP16 reporter inhibition counter-screen. 3.5% of 310,000 active. AID 2546. Potency, µM (titrated, usually from 53.6 µM), actives largely listed as inhibitors. Drosophila S2 Gal4-VP16 UAS-luciferase, luminescence, 20 h;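 note: Gal4-VP16 expression switched on by copper sulfate through the metallothionein promoter; nearly all actives have a fitted effect of over 50% in size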
B2AR arrestin – recruits beta-arrestin to the human beta2-adrenergic receptor | 0.02% of 330,000 active | beta-arrestin recruitment to beta2AR, cell-based reporter | P07550 | Potency, µM (titrated, usually from 46.1 µM), most hits filed as activators; note: nearly all actives have a fitted effect of over 65% in size
Target sequence (P07550 whole entry, looked up): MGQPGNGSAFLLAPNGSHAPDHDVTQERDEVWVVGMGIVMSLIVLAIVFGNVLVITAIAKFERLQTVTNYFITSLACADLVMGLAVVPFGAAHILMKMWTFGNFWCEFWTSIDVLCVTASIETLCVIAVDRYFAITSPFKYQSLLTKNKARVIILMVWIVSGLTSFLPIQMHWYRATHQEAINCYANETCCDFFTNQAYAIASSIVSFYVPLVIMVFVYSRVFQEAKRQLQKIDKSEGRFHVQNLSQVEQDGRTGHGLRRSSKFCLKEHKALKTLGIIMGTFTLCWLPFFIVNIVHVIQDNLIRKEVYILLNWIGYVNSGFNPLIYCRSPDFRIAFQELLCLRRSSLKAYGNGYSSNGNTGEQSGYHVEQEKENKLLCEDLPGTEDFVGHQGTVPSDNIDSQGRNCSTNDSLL
TSHR antagonist – antagonists of human thyroid stimulating hormone receptor; TSHR-expressing cells, TSH-stimulated cAMP HTRF, 2 h; stronger effect = lower value; activity change, negative = inhibition, % at 11.5 µM; 0.2% of 330,000 active; AID 504810;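 active = activity change below a set negative limit, meaning inhibition stronger than a set level, cut at about -70% in these data; inconclusive = activity change between two set negative limits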
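Antagonism was scored as loss of TSH-driven cAMP in TSHR cells, stimulated with 4nM TSH (EC80) for 2 hours at 37 deg C and detected by homogeneous HTRF competition immunoassay.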
Of the large screens only hits and unclear results are named; the others gave an inactive call. A selection: hits, their analogues and other compounds. The true share with any hit is near 7.5%. Unless noted, calls come from the whole dose curve; as a rule, active = well fitted curve in the direction sought with a large enough effect; inconclusive = small, poorly fitted or top-dose-only effect, or another doubt; inactive = no such curve, though single readings can be large; an effect the other way counts as inactive or inconclusive.

O=C(Nc1ccc(Cl)c(Cl)c1)Nc1ccccc1C(=O)O	RORg inh inconclusive, ELG1 DNA repair inconclusive, Gal4-VP16 FLuc inconclusive
CC(C)c1ccc2c(c1)C1(NN=C(c3ccccc3)S1)C(=O)N2 (stereo not given)	RORg inh 5.6µM, ELG1 DNA repair inconclusive, Gal4-VP16 FLuc 5µM
CCC(C)NC(=O)Cn1cc(S(=O)(=O)N2CCN(c3ccccc3F)CC2)c2ccccc2c1=O (stereo not given)	ELG1 DNA repair inconclusive
COc1ccccc1N(CC(=O)Nc1ccccc1C(F)(F)F)S(=O)(=O)c1cccs1	none (no result: RORg inh, Gal4-VP16 FLuc)
C/C(Cn1nnc([N+](=O)[O-])n1)=N\NC(=O)c1cccc(Cl)c1	RORg inh 10µM, Gal4-VP16 FLuc inconclusive
CC1CCC2(CC1)NC(=O)N(CC(=O)NC(C)c1ccc(F)c(F)c1)C2=O (stereo not given)	none (no result: RORg inh, Gal4-VP16 FLuc)
COc1cc(CN2CCN(CC3CC3)CC2CCO)cc(OC)c1 (stereo not given)	none
Cc1ccc(CN2CCc3c(OCC(=O)Nc4cccc(C)c4C)cccc3C2=O)cc1	RORg inh inconclusive, ELG1 DNA repair inconclusive
O=c1[nH][nH]c2ccccc2c1=O	none
COc1ccc(/C=N/Nc2cc(C)nc3ccc(OC)cc23)c(OC)c1	RORg inh 11.2µM, ELG1 DNA repair inconclusive, Gal4-VP16 FLuc 10µM
CC(C)CNc1ncnc2c1sc1nc(N3CCOCC3)c3c(c12)CC(C)(C)OC3	ELG1 DNA repair inconclusive
O=S(=O)(c1ccc(-c2ccon2)s1)N1CCN(c2ccncc2)CC1	none
CC(C)(C)C(=O)/C(=C/c1ccncc1)n1cncn1	RORg inh 1µM, ELG1 DNA repair inconclusive, Gal4-VP16 FLuc 2.82µM
COc1ccc(-n2cc(-c3ccccc3)[nH]c2=S)c(OC)c1	RORg inh 2.5µM, ELG1 DNA repair inconclusive, Gal4-VP16 FLuc 7.9µM
Cc1ccc(C(=O)N2CCN(C)CC2)cc1S(=O)(=O)N1CCCCCC1	none
Clc1ccccc1-c1ncnc2ccc(Br)cc12	RORg inh inconclusive
COCCn1c(N)c(C(=O)OCc2ccccc2)c2nc3ccccc3nc21	RORg inh inconclusive, ELG1 DNA repair inconclusive, Gal4-VP16 FLuc 14µM
O=C(C[C@@H]1C/C=C/CC[C@@H](Cc2ccc(F)cc2)C(=O)O[C@@H](c2ccccc2)CNC1=O)NCCO	ELG1 DNA repair 7.3µM (no result: RORg inh, Gal4-VP16 FLuc)
C=CCn1cnc2c(c1=O)c1nc3ccccc3nc1n2/N=C/c1cc(OC)c(OC)c(OC)c1	ELG1 DNA repair 5.8µM
O=C1OC(c2ccccc2)=NC12CC2c1ccc(Cl)cc1 (stereo not given)	RORg inh 10µM, Gal4-VP16 FLuc 5µM
Cc1noc(C)c1S(=O)(=O)N1CCCC(C(=O)Nc2ccc(Cl)cn2)C1 (stereo not given)	ELG1 DNA repair 16µM
Cc1cc(C(=O)Nc2nc(-c3ccccn3)cs2)ccc1[N+](=O)[O-]	RORg inh 1.12µM, ELG1 DNA repair inconclusive, Gal4-VP16 FLuc 2.82µM
COc1cccc(OC)c1C(=O)Nc1nc2cc3c(cc2s1)OCO3	none
CN(C)c1ccc(-c2cncnc2NCCc2cnc[nH]2)cc1	none (no result: ELG1 DNA repair, B2AR arrestin, TSHR antagonist)
COc1ccccc1/C=N/Nc1cc(C)nc2ccc(C)cc12	ELG1 DNA repair inconclusive
Cc1ccn2cc(C(=O)Nc3ccc4c(c3)OCCO4)nc2c1	RORg inh 1.3µM, ELG1 DNA repair inconclusive, Gal4-VP16 FLuc 4.5µM
COc1ccc(C(=O)Nn2c(C)nc3ccccc3c2=O)cc1Br	ELG1 DNA repair inconclusive
Cc1cccc(C(=O)N2CCN(c3ncnc4c3cnn4-c3ccccc3)CC2)c1	RORg inh inconclusive, ELG1 DNA repair 15µM
CC1=C(/C=C/C(C)=C/C=C/C(C)=C/C(=O)Oc2c(C)c(C)c3c(c2C)CC[C@@](C)(CCC[C@H](C)CCC[C@H](C)CCCC(C)C)O3)C(C)(C)CCC1	none (no result: ELG1 DNA repair, B2AR arrestin, TSHR antagonist)
